Reference: PubChem BioAssay (NCATS)
Results filed as inconclusive are left out. Unmarked numbers belong to inactive results. Active and inactive are the calls of the source. The call rests on the fitted dose curve; in most records, active means well fitted curve in the direction sought with a large enough effect; inconclusive means small, poorly fitted or top-dose-only effect, or another doubt; inactive means no such curve, though single readings can be large; an effect the other way counts as inactive or inconclusive.

Tests used:
[1] = Viability qHTS for spleen associated tyrosine kinase inhibitor (SYKi) naive MV4-11 cells (AID 1963823); further: nearly all actives have a fitted effect of over 40% in size
Procedure, shortened: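 Read-out: CellTiter-Glo luminescence. Exposure: 72 hr, 37 C, 5% CO2, 95% humidity. Cells: MV4-11 without SYK inhibitor history, 500/well, qHTS format.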

[2] = Viability qHTS for spleen associated tyrosine kinase inhibitor (SYKi) drug resistant MV4-11 cells (AID 1963824); further: nearly all actives have a fitted effect of over 35% in size
Procedure, shortened: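 SYK inhibitor-resistant MV4-11 AML cells, 500 per well, added to predispensed compounds and incubated 72 hr at 37 C, 5% CO2. Viability measured by CellTiter-Glo luminescence after 10 min at room temperature.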

[3] = Cellular viability qHTS for adrenocortical cancer (ACC) cell line SW-13 (AID 1963989); conditions: SW-13 ACC cells viability, CellTiter-Glo, 48 h; activity (max response): active compounds read low; further: nearly all actives have a fitted effect of over 65% in size;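 on activity (max response): cells grown in serum-free medium with ITS supplement; on the % scale 0 is the no-effect control and ±100 the full control effect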
Procedure, shortened: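 Compound titrations (up to 46 uM final, in DMSO) were applied to SW-13 cells for 48 h at 37C/5% CO2. Reading used CellTiter-Glo after 20 min at room temperature; fitted curves yielded IC50 and efficacy.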

[4] = Cellular viability qHTS for adrenocortical cancer (ACC) cell line NCI-H295R (AID 1963990); further: nearly all actives have a fitted effect of over 60% in size
Procedure, shortened: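 Readout: CellTiter-Glo luminescence, 20 min RT. Exposure: 48 h, 37C/5% CO2. Cells: NCI-H295R, ITS-DMEM serum-free. Range: up to 46 uM. Analysis: 4PL fit, IC50 plus efficacy.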
Potency means the concentration at half of the fitted maximal effect.

Structure (SMILES)	Potency [1]	Potency [2]	activity (max response) [3] [%]	Potency [4]	Potency [3]
NCC1CCC(C(=O)O)CC1 (stereo unspecified)	inactive	inactive	10.7	inactive	–
CC(C)Nc1cccnc1N1CCN(C(=O)c2cc3cc(NS(C)(=O)=O)ccc3[nH]2)CC1	inactive	inactive	-10.3	inactive	–
O=C1CC(c2c[nH]c3ccc(F)cc23)C(=O)N1 (stereo unspecified)	inactive	inactive	-18.5	inactive	–
C[C@@H]1CC(=O)Nc2cccc(-c3ccc4c(c3)c(-c3cnn(C)c3)nn4C)c2N1	2.09 µM (active)	1.32 µM (active)	-3.66	inactive	–
COC(=O)/C=C/C(=O)OC	inactive	inactive	-9.41	inactive	–
CN(C)C/C=C/C(=O)Nc1cccc(C(=O)Nc2cccc(Nc3ncc(Cl)c(-c4c[nH]c5ccccc45)n3)c2)c1	inactive	0.0037 µM (active)	–	1.12 µM (active)	0.316 µM (active)
C#C[C@]1(O)CC[C@H]2[C@@H]3[C@H](C)CC4=C(CCC(=O)C4)[C@H]3CC[C@@]21C	inactive	18.6 µM (active)	-17.1	inactive	–
c1ccc(Cn2c(-c3ccc(OCC(C4CCNCC4)n4c(-c5ccccc5)nc5ccccc54)cc3)nc3ccccc32)cc1 (stereo unspecified)	5.25 µM (active)	7.42 µM (active)	–	7.08 µM (active)	25.1 µM (active)
COc1cc(C(=O)O)ccc1NC(=O)[C@@H]1N[C@@H](CC(C)(C)C)[C@](C#N)(c2ccc(Cl)cc2F)[C@H]1c1cccc(Cl)c1F	6.61 µM (active)	5.25 µM (active)	1.9	inactive	–
